# Test results from PubChem BioAssay AID2284095 (EPA ToxCast).
# Records with an inconclusive call do not appear. The source made the active and inactive calls. Rule for the calls: active = hit-call score of the fitted dose curve at least 0.9, where 1 is the maximum; inconclusive = response in the unintended direction; inactive = score below 0.9.
# Biological target: human Chymotrypsin Serine Peptidase, ELANE (gene 1991) (UniProt P08246)
# Experiment: ERF_FR_ENZ_hELANE: Eurofins (ERF) Enzymatic Neutrophil Elastase LeadHunter Assay for human Chymotrypsin Serine Peptidase
# Protocol: ERF_FR_ENZ_hELANE is a biochemical, single-readout assay that uses extracted gene-proteins in a cell-free assay. Measurements were taken 0.5 hour after chemical dosing in a 96-well plate. See Neutrophil Elastase Human Chymotrypsin Serine Peptidase Enzymatic Assay, Cerep.ERF_FR_ENZ_hELANE is an assay component calculated from the ERF_FR_ENZ_hELANE assay. It is designed to measure enzyme activity using a type of enzyme reporter as detected by absorbance with spectrophotometry technology.Data from the assay component ERF_FR_ENZ_hELANE was analyzed at the assay endpoint, ERF_FR_ENZ_hELANE, in the positive analysis fitting direction relative to DMSO as the negative control and baseline of activity. Using a type of enzyme reporter, loss-of-signal activity can be used to understand changes in enzymatic activity as they relate to gene ELANE. To generalize the intended target to other relatable targets, this assay endpoint is annotated to the protease intended target family, where the subfamily is serine peptidase.
# Human cells are incubated for 30 minutes at 37 C with MeOSAAPV-pNa (0.4 mM) as sunstrate and 3',4'dichloroisocoumarin as control inhibitor. Test Sample Requirements: Minimum for 1) Screen: 60 ul of 10 mM stock -OR- 1 mg (pre-weighed) for 10 uM final testing. 2) Dose Response: 90 ul of 10 mM stock -OR- 1 mg (pre-weighed) for a top concentration at 10 uM.
# human Chymotrypsin Serine Peptidase, ELANE (gene 1991), sequence (P08246 whole entry, looked up): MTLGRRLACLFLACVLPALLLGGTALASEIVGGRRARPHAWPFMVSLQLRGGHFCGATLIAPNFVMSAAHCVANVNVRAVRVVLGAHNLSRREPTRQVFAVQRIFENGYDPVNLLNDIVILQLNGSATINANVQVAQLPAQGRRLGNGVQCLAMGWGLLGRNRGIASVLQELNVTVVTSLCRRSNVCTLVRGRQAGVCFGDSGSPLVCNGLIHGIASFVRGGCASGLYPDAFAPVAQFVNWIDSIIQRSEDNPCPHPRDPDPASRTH
Compound,outcome,AC50
COc1cc(/C=C/C(=O)CC(=O)/C=C/c2ccc(O)c(OC)c2)ccc1O,inactive,
O=C(/C=C/c1ccc(O)cc1)CC(=O)/C=C/c1ccc(O)cc1,,8.6 µM (active)
COc1cc(CCC(=O)CC(=O)CCc2ccc(O)c(OC)c2)ccc1O,inactive,
